A selection: hits, their analogues and other compounds. The true share with any hit is near 2.7%.
Integrin act MD: activators of alpha7 integrin expression for muscular dystrophy; alpha7betagal myoblasts, beta-gal FDG fluorescence, 48 h; Potency, µM (titrated, usually from 38.3 µM), most hits filed as activators; 350,000 tested, 0.064% active; further: nearly all actives have a fitted effect of over 60% in size
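Alpha7betagal+/- myoblasts (passage 13) were plated 16-24 hr, then exposed to compounds (1:260 dilution of DMSO stock) for 48 hours at 37C. After MPER lysis, β-galactosidase reporter activity was read as FDG fluorescence (ex 480/em 540) after 30 minutes.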
GLP-1R inv ag: inverse agonists of human GLP-1 receptor; P43220; HEK293 GLP-1R CRE-luciferase, luminescence, 24 h; GLP-1R form is constitutively active; Potency, µM (doses to about 38.3 µM), most hits filed as inhibitors; 410,000 tested, 1.6% active; AID 624417; further: nearly all actives have a fitted effect of over 55% in size
Target sequence (P43220 whole entry, looked up): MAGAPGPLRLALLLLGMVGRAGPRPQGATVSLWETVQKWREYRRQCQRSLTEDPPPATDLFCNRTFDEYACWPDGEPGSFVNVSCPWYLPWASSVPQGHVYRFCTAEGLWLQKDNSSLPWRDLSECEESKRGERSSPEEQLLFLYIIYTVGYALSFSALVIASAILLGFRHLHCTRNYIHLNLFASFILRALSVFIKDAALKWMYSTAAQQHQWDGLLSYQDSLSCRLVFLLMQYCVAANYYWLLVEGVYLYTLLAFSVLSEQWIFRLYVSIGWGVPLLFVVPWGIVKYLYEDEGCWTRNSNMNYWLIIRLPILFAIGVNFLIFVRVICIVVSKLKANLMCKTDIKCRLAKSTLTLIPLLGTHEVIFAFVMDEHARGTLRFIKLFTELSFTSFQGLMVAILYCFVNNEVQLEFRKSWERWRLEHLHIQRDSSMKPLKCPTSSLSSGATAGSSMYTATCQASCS
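Readout was luciferase luminescence, measured 12 min after detection reagent at room temperature. Beforehand, GLP-1R reporter HEK293 cells had sat 12 h, then received compounds for 24 hr at 37 deg C.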
GLP1R ag: GLP-1 receptor (human) agonism. P43220. HEK293 GLP-1R CRE-luciferase, luminescence, 4-6 h; cells express a hypersensitive GLP-1R form. Potency, µM (doses to about 45.6 µM), usual class: activators. 380,000 tested, 0.007% active. AID 624172
HEK293 tox: cytotoxicity in counter-screen for GLP-1R inverse agonists | HEK293 cAMP-luciferase reporter cells, luminescence, 24 h | Potency, µM (titrated, usually from 38.3 µM), actives largely listed as inhibitors | 410,000 tested, 0.13% active | AID 624418;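 further: loss of luciferase light is scored as toxicity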
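1536-well qHTS counterscreen of the MLSMR; 200 cells/uL, 12 h pre-incubation, 23 nL cpd, 24 h at 37 deg C 5% CO2, luciferase detection reagent, 12 min RT, luminescence. Inhibition = undesired.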
BRCA1 expr up: increases BRCA1 expression; MCF7-BRCA1-FFLuc reporter, luminescence, 48 h; response scale: scaled: vehicle 0%, 10 µM genistein 100%; Potency, µM (top dose mostly 46.1 µM), usual class: activators; 380,000 tested, 1.1% active; AID 624202; further: nearly all actives have a fitted effect of over 80% in size
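Using MCF7 cells harboring a BRCA1 firefly luciferase reporter, plated 2 h before compound pinning, the screen measured luminescence after 48 h incubation. Responses were normalized to DMSO and 10 microM genistein, then fitted for concentration-effect.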
Each line names hits and unclear results; the compound was inactive in the other large screens; ! = repeats disagree. The call rests on the fitted dose curve; in most records, active means well fitted curve in the direction sought with a large enough effect; inconclusive means small, poorly fitted or top-dose-only effect, or another doubt; inactive means no such curve, though single readings can be large; an effect the other way counts as inactive or inconclusive.

CN(C)CCCNC(=O)c1ccc(Cl)c(S(=O)(=O)N2CCCCCC2)c1	GLP-1R inv ag 10µM
CCn1ccc(C(=O)Nc2ccc(Cl)cn2)n1	BRCA1 expr up 2.5µM
Cc1ccc(Cn2ncc3c(N4CCOCC4)ncnc32)cc1	none
CCN1CCN(c2ccc(Nc3ccnc4ccccc34)cc2)CC1	GLP-1R inv ag 3.55µM
CN(C(=O)c1ccco1)c1nc(-c2ccc(F)cc2)cs1	BRCA1 expr up 4.5µM
Nc1cc2c3c(cccc3c1)C(=O)N(CCN1CCCC1)C2=O	GLP-1R inv ag inconclusive
CCc1ccc(-c2cc(C)no2)cc1S(=O)(=O)N1CCN(c2cccc(C)c2C)CC1	GLP-1R inv ag 7.9µM
COc1ccc(/C=C2/CCC(CN3CCOCC3)C2=O)cc1 (configuration not stated)	GLP-1R inv ag 5.6µM, HEK293 tox 5µM
COc1ccc(OC)c(NC(=O)CSC2=Nc3ccccc3C3=NC(CC(=O)NCc4ccco4)C(=O)N23)c1 (configuration not stated)	GLP-1R inv ag 11µM (no result: Integrin act MD, GLP1R ag, BRCA1 expr up)
Cc1cc(NC(=O)CSc2nc3c(sc4ccccc43)c(=O)n2CCCN2CCOCC2)n[nH]1	HEK293 tox 5µM
CC(=O)C1=C(c2ccccc2)N(C(C)=O)n2c(nnc2C2CCCCC2)S1	GLP-1R inv ag 12.6µM (no result: Integrin act MD, GLP1R ag, BRCA1 expr up)
Cc1cc(NC(=O)c2cccc(COc3ccc(Br)cc3)c2)no1	GLP-1R inv ag 1µM, BRCA1 expr up inconclusive
CC(=O)Nc1nonc1-c1nnc(SCC(=O)Nc2ccc(C)cc2)n1-c1ccccc1	GLP-1R inv ag inconclusive (no result: Integrin act MD, GLP1R ag, BRCA1 expr up)
Cc1cc(C(=O)Nc2cccc(C(=O)O)c2)c(C)o1	none
COc1cc(C(=O)NCCOc2cc(C)ccc2C(C)C)cc(OC)c1OC	GLP-1R inv ag 3.5µM
Cn1c(=O)c2nc(SCC(=O)Nc3cc(Cl)ccc3Cl)n(C)c2n(C)c1=O	none (no result: Integrin act MD, GLP1R ag, BRCA1 expr up)
COc1ccc(N2CCN(C(=O)CSc3nc(-c4ccccc4)no3)CC2)cc1	none (no result: Integrin act MD, GLP1R ag, BRCA1 expr up)
CC1(C)CC(=O)C=C(c2ccc(-c3ccccc3)cc2)C1=O	GLP-1R inv ag inconclusive, BRCA1 expr up 13µM
O=[N+]([O-])c1ccccc1/C=C\C=N\N1CCN(c2ccccc2)CC1	GLP-1R inv ag inconclusive
Cc1ccc(NC(=O)N2CCc3c([nH]c4ccccc34)C2c2ccccc2F)c(Cl)c1 (configuration not stated)	GLP-1R inv ag 10µM (no result: Integrin act MD, GLP1R ag, BRCA1 expr up)
COc1ccc(N(C(=O)CNC(=O)c2ccco2)C(C(=O)NC2CCCC2)c2ccc(C)o2)cc1 (configuration not stated)	none
Cc1c(C)n(CCCN(C)C)c2ncnc(NC3CCCCC3)c12	GLP-1R inv ag 4µM
COC(=O)c1cc(NCc2ccc3c(c2)OCO3)ccc1N1CCOCC1	none
CCOC(=O)N/N=C/c1cn(CCCOc2ccccc2)c2ccccc12	GLP-1R inv ag 8.9µM
Cc1ccc(/C(N)=N/OC(=O)c2ccc(F)cc2)cc1	BRCA1 expr up 10µM
CCOc1ccc(C(=O)N(CC)CC(=O)Nc2ccc3c(c2)OCCO3)cc1	BRCA1 expr up inconclusive
COC(=O)Nc1ccc2c(c1)ncn2C1CCCCC1	none
O=[N+]([O-])c1ccc(SNc2ccccc2)c([N+](=O)[O-])c1	GLP-1R inv ag 11µM, HEK293 tox inconclusive
Clc1ccc(C2CC(c3ccccc3)Nc3ncnn32)cc1 (configuration not stated)	GLP-1R inv ag inconclusive
Cc1nc2ccccc2n1CCc1nc2c3ccccc3nc(SCC(=O)NCc3ccco3)n2n1	GLP-1R inv ag inconclusive, HEK293 tox 10µM
Cc1ccc(-c2cc(N)n(-c3ccc(C)cc3)n2)cc1	GLP-1R inv ag inconclusive, BRCA1 expr up 10µM
O=S(=O)(Nc1ccc(F)c(C(F)(F)F)c1)c1ccc(N2CCCCS2(=O)=O)cc1	GLP-1R inv ag inconclusive (no result: Integrin act MD, GLP1R ag, BRCA1 expr up)
O=C(CN1C(=O)CSc2ccc(S(=O)(=O)N3CCCCC3)cc21)NCc1ccccc1Cl	GLP-1R inv ag 2.5µM
CCC(=O)N1CCc2cc(CNC(=O)c3ccc(OC)cc3)ccc21	none (no result: Integrin act MD, GLP1R ag, BRCA1 expr up)
COc1cc2c(NC3CCN(C)CC3)nc(N3CCCN(C)CC3)nc2cc1OCCCCCN(C)C	none (no result: Integrin act MD, GLP-1R inv ag, GLP1R ag, HEK293 tox)
COCCN=C1Sc2nc3c(C)cccc3cc2CN1Cc1ccco1	GLP-1R inv ag 8.91µM
CC(C)NC(=S)N/N=C/c1c[nH]c2ccccc12	GLP-1R inv ag inconclusive, HEK293 tox 10µM
COc1ccc(OC)c(S(=O)(=O)NCC(c2cccs2)S(=O)(=O)c2ccc(F)cc2)c1 (configuration not stated)	none (no result: Integrin act MD, GLP1R ag, BRCA1 expr up)
CCN(CC)CCCn1c2c(c(SCC(=O)Nc3ccc(C)c(F)c3)nc1=O)CCC2	GLP-1R inv ag 10µM
COc1ccc(-c2cc(-c3ccc(C)cc3)n[nH]2)c(O)c1	GLP-1R inv ag inconclusive, BRCA1 expr up inconclusive
Cc1cccc2c(=O)c(C(=O)NCc3cccs3)c[nH]c12	BRCA1 expr up 12.6µM
C/C(=N/NC(=O)c1ccc2c(c1)OCO2)c1cccc([N+](=O)[O-])c1	BRCA1 expr up 5.01µM
Cc1cnc(NC(=O)c2ccc3c(c2)OCCO3)s1	GLP-1R inv ag inconclusive, BRCA1 expr up inconclusive
COC(=O)c1ccc(NC(=O)CN2CCCN(Cc3ccc(Cl)cc3)S2(=O)=O)cc1	GLP-1R inv ag inconclusive (no result: Integrin act MD, GLP1R ag, BRCA1 expr up)
Cc1ccccc1C(=O)Nc1ccc(Br)cn1	none
CCOc1ccccc1NC(=O)Cn1ccn(Cc2ccc(C)cc2)c(=O)c1=O	none (no result: Integrin act MD, GLP1R ag, BRCA1 expr up)
CCCN(CCC)c1nc(-c2ccccc2F)nc2ccccc12	none (no result: Integrin act MD, GLP1R ag, BRCA1 expr up)
Cc1cccc(C)c1OCc1nc2ccccc2[nH]1	GLP-1R inv ag inconclusive
CCc1ccc(NC(=O)CCc2ccc(CC)o2)cc1	GLP-1R inv ag 10µM
Cc1noc(C)c1CSCC(=O)Nc1cc(C(F)(F)F)ccc1N1CCCCC1	GLP-1R inv ag inconclusive
CCN1CCc2nc3sc(C(=O)Nc4cccc(Cl)c4C)c(N)c3cc2C1	GLP-1R inv ag inconclusive (no result: Integrin act MD, GLP1R ag, BRCA1 expr up)
Cc1ccc(C)c(C(=O)OCC(=O)Nc2cccc(S(=O)(=O)N3CCCCC3)c2)c1	GLP-1R inv ag 1.4µM
Cc1cccc2sc(N(CCCN(C)C)C(=O)CCc3ccccc3)nc12	GLP-1R inv ag 2.82µM, HEK293 tox inconclusive
O=C(CSc1nnc2ccccn12)Nc1ncc(Cl)cc1Cl	BRCA1 expr up 10µM
c1ccc(Nc2nnc(SCc3cccc4ccccc34)s2)cc1	none
Cc1ccc(C)c(Cn2c(=O)cc(C(F)(F)F)c3c(C)nn(C)c32)c1	none (no result: Integrin act MD, GLP1R ag, BRCA1 expr up)
COc1cccc(COc2ncnc3sccc23)c1	none
CCC(=O)Nc1ccccc1C(=O)OCC(=O)c1ccc2ccccc2c1	none
C(=C\c1ccnc2ccccc12)/c1cccnc1	none (no result: Integrin act MD, GLP-1R inv ag, GLP1R ag, HEK293 tox)

Source: PubChem BioAssay
